# From the supplement of paper PMC8728848
# The full list was thinned out, with the strongest signals kept by preference.
# What was measured:
# Experiment in all cases: glycan array binding signal (z-score within array); higher = stronger binding
# Conditions in all cases: glycan notation: IUPAC condensed, linker removed
# Fuc(a1-2)Gal(b1-3)GlcNAc = biological target: Fuc(a1-2)Gal(b1-3)GlcNAc
# How it was run: (§1)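 The Consortium for Functional Glycomics database supplied 3228 glycan arrays, of which those lacking an available protein sequence were dropped. The binding signal, a within-array Z-score, was averaged across arrays of the same protein sequence and across linkers. Negative scores can be read as non-binding.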
# [1] = biological target: Fuc(a1-2)Gal(b1-3)GlcNAc(b1-2)Man(a1-3)[Fuc(a1-2)Gal(b1-3)GlcNAc(b1-2)Man(a1-6)]Man(b1-4)GlcNAc(b1-4)[Fuc(a1-6)]GlcNAc
# How it was run: as §1
# [2] = biological target: Fuc(a1-2)Gal(b1-3)GlcNAc(b1-3)Gal(b1-4)Glc
# How it was run: as §1
# [3] = biological target: Fuc(a1-2)Gal(b1-3)GlcNAc(b1-3)GalNAc
# How it was run: as §1
# [4] = biological target: Fuc(a1-2)Gal(b1-3)GlcNAc6S
# How it was run: as §1
# Fuc(a1-2)Gal(b1-4)Glc = biological target: Fuc(a1-2)Gal(b1-4)Glc
# How it was run: as §1
# Fuc(a1-2)Gal(b1-4)Glc6S = biological target: Fuc(a1-2)Gal(b1-4)Glc6S
# How it was run: as §1
# [5] = biological target: Fuc(a1-2)Gal(b1-4)GlcNAc(b1-3)Gal(b1-4)GlcNAc
# How it was run: as §1
# [6] = biological target: Fuc(a1-2)Gal3S(b1-4)GlcNAc
# How it was run: as §1
# [7] = biological target: Fuc(a1-2)Gal6S(b1-3)GlcNAc6S
# How it was run: as §1
# [8] = biological target: Fuc(a1-2)[Gal(a1-3)]Gal(b1-3)GlcNAc
# How it was run: as §1
# [9] = biological target: Fuc(a1-2)[Gal(a1-3)]Gal(b1-3)GlcNAc(b1-2)Man(a1-3)[Fuc(a1-2)[Gal(a1-3)]Gal(b1-3)GlcNAc(b1-2)Man(a1-6)]Man(b1-4)GlcNAc(b1-4)[Fuc(a1-6)]GlcNAc
# How it was run: as §1
# [10] = biological target: Fuc(a1-2)[Gal(a1-3)]Gal(b1-4)GlcNAc(b1-2)Man
# How it was run: as §1
# [11] = biological target: Fuc(a1-2)[Gal(a1-3)]Gal(b1-4)GlcNAc(b1-2)Man(a1-3)[Fuc(a1-2)[Gal(a1-3)]Gal(b1-4)GlcNAc(b1-2)Man(a1-6)]Man(b1-4)GlcNAc(b1-4)GlcNAc
# How it was run: as §1
# [12] = biological target: Fuc(a1-2)[Gal(a1-4)]Gal(b1-4)GlcNAc
# How it was run: as §1
# [13] = biological target: Fuc(a1-2)[GalNAc(a1-3)]Gal(b1-4)GlcNAc(b1-2)Man
# How it was run: as §1
# [14] = biological target: Fuc(a1-2)[GalNAc(b1-3)]Gal
# How it was run: as §1
# [15] = biological target: Gal(a1-3)Gal(b1-4)[Fuc(a1-3)]GlcNAc
# How it was run: as §1
# Gal(a1-4)Gal(b1-4)Glc = biological target: Gal(a1-4)Gal(b1-4)Glc
# How it was run: as §1
# Gal(b1-3)Gal(b1-4)GlcNAc = biological target: Gal(b1-3)Gal(b1-4)GlcNAc
# How it was run: as §1
# [16] = biological target: Gal(b1-3)GlcNAc(b1-3)Gal(b1-4)GlcNAc
# How it was run: as §1
# [17] = biological target: Gal(b1-3)[Neu5Ac(a2-6)]GalNAc
# How it was run: as §1
# [18] = biological target: Gal(b1-4)GlcNAc(b1-2)Man(a1-3)[Gal(b1-4)GlcNAc(b1-2)Man(a1-6)][Gal(b1-4)GlcNAc(b1-4)]Man(b1-4)GlcNAc(b1-4)[Fuc(a1-6)]GlcNAc
# How it was run: as §1
# [19] = biological target: Gal(b1-4)GlcNAc(b1-2)Man(a1-3)[GlcNAc(b1-2)Man(a1-6)]Man(b1-4)GlcNAc(b1-4)GlcNAc
# How it was run: as §1
# [20] = biological target: Gal(b1-4)GlcNAc(b1-3)Gal(b1-3)GlcNAc
# How it was run: as §1
# [21] = biological target: Gal(b1-4)GlcNAc(b1-3)Gal(b1-4)GlcNAc(b1-3)Gal(b1-4)GlcNAc(b1-3)Gal(b1-4)GlcNAc(b1-3)Gal(b1-4)GlcNAc(b1-3)Gal(b1-4)GlcNAc(b1-2)Man(a1-3)[Gal(b1-4)GlcNAc(b1-3)Gal(b1-4)GlcNAc(b1-3)Gal(b1-4)GlcNAc(b1-3)Gal(b1-4)GlcNAc(b1-3)Gal(b1-4)GlcNAc(b1-3)Gal(b1-4)GlcNAc(b1-2)Man(a1-6)]Man(b1-4)GlcNAc(b1-4)GlcNAc
# How it was run: as §1
# [22] = biological target: Gal3S(b1-3)[Fuc(a1-4)]GlcNAc
# How it was run: as §1
# Gal6S(b1-3)GlcNAc6S = biological target: Gal6S(b1-3)GlcNAc6S
# How it was run: as §1
# GalNAc(b1-3)GalNAc = biological target: GalNAc(b1-3)GalNAc
# How it was run: as §1
# GlcNAc(b1-3)Gal(b1-4)Glc = biological target: GlcNAc(b1-3)Gal(b1-4)Glc
# How it was run: as §1
# [23] = biological target: GlcNAc(b1-3)Gal(b1-4)GlcNAc
# How it was run: as §1
# [24] = biological target: GlcNAc(b1-3)[GlcNAc(b1-6)]GalNAc
# How it was run: as §1
# Kdn(a2-3)Gal(b1-3)GlcNAc = biological target: Kdn(a2-3)Gal(b1-3)GlcNAc
# How it was run: as §1
# Man(a1-2)Man(a1-3)Man = biological target: Man(a1-2)Man(a1-3)Man
# How it was run: as §1
# [25] = biological target: Neu5Ac(a2-3)Gal(b1-3)GalNAc(b1-3)Gal(a1-4)Gal(b1-4)Glc
# How it was run: as §1
# [26] = biological target: Neu5Ac(a2-3)Gal(b1-3)GlcNAc(b1-2)Man(a1-3)[Neu5Ac(a2-3)Gal(b1-3)GlcNAc(b1-2)Man(a1-6)]Man(b1-4)GlcNAc(b1-4)GlcNAc
# How it was run: as §1
# [27] = biological target: Neu5Ac(a2-3)Gal(b1-3)[Fuc(a1-4)]GlcNAc
# How it was run: as §1
# [28] = biological target: Neu5Ac(a2-3)Gal(b1-4)GlcNAc(b1-2)[Neu5Ac(a2-3)Gal(b1-4)GlcNAc(b1-4)]Man(a1-3)[GlcNAc(b1-4)][Neu5Ac(a2-3)Gal(b1-4)GlcNAc(b1-4)Man(a1-6)]Man(b1-4)GlcNAc(b1-4)GlcNAc
# How it was run: as §1
# [29] = biological target: Neu5Ac(a2-3)Gal(b1-4)GlcNAc(b1-3)Gal
# How it was run: as §1
# [30] = biological target: Neu5Ac(a2-3)Gal(b1-4)GlcNAc(b1-3)Gal(b1-4)GlcNAc(b1-2)Man(a1-3)[Neu5Ac(a2-3)Gal(b1-4)GlcNAc(b1-3)Gal(b1-4)GlcNAc(b1-2)Man(a1-6)]Man(b1-4)GlcNAc(b1-4)GlcNAc
# How it was run: as §1
# [31] = biological target: Neu5Ac(a2-3)Gal(b1-4)GlcNAc(b1-3)Gal(b1-4)GlcNAc(b1-3)GalNAc
# How it was run: as §1
# [32] = biological target: Neu5Ac(a2-3)Gal(b1-4)GlcNAc(b1-3)Gal(b1-4)[Fuc(a1-3)]GlcNAc
# How it was run: as §1
# [33] = biological target: Neu5Ac(a2-3)Gal(b1-4)[Fuc(a1-3)]GlcNAc(b1-3)Gal
# How it was run: as §1
# [34] = biological target: Neu5Ac(a2-3)Gal(b1-4)[Fuc(a1-3)]GlcNAc(b1-3)Gal(b1-4)GlcNAc
# How it was run: as §1
# [35] = biological target: Neu5Ac(a2-3)Gal(b1-4)[Fuc(a1-3)]GlcNAc6S
# How it was run: as §1
# [36] = biological target: Neu5Ac(a2-3)Gal6S(b1-4)GlcNAc
# How it was run: as §1
# [37] = biological target: Neu5Ac(a2-3)Gal6S(b1-4)[Fuc(a1-3)]GlcNAc
# How it was run: as §1
# [38] = biological target: Neu5Ac(a2-3)[GalNAc(b1-4)]Gal(b1-4)GlcNAc
# How it was run: as §1
# [39] = biological target: Neu5Ac(a2-6)Gal(b1-4)GlcNAc
# How it was run: as §1
# [40] = biological target: Neu5Ac(a2-6)Gal(b1-4)GlcNAc(b1-2)[Neu5Ac(a2-6)Gal(b1-4)GlcNAc(b1-4)]Man(a1-3)[GlcNAc(b1-4)][Neu5Ac(a2-6)Gal(b1-4)GlcNAc(b1-2)[Neu5Ac(a2-6)Gal(b1-4)GlcNAc(b1-6)]Man(a1-6)]Man(b1-4)GlcNAc(b1-4)GlcNAc
# How it was run: as §1
# [41] = biological target: Neu5Ac(a2-6)Gal(b1-4)GlcNAc(b1-3)Gal(b1-3)GlcNAc
# How it was run: as §1
# [42] = biological target: Neu5Ac(a2-6)Gal(b1-4)GlcNAc(b1-6)[Gal(b1-3)GlcNAc(b1-3)]Gal(b1-4)Glc
# How it was run: as §1
# [43] = biological target: Neu5Ac(a2-6)Gal(b1-4)GlcNAc6S
# How it was run: as §1
# Neu5Ac(a2-6)GalNAc = biological target: Neu5Ac(a2-6)GalNAc
# How it was run: as §1
# [44] = biological target: Neu5Ac9Ac(a2-3)Gal(b1-4)GlcNAc
# How it was run: as §1
# [45] = biological target: Neu5Gc(b2-6)Gal(b1-4)GlcNAc
# How it was run: as §1
binder,measurement,setting,value
CML1 (Coprinopsis cinerea) (protein) MAIFHTGSELFIITRGPGKLTLLTWGGLNNLRSVIGAIPTENTGVTKWAVSFSHNYTRFSFIWEGQGEACYQIGNGLTRSPVGRSWSSSSTIHWGSSTVITEDVTSVVPGAVNRDKVTTAYALPDNL,glycan array binding signal (z-score),Fuc(a1-2)Gal(b1-3)GlcNAc,5.31
same,glycan array binding signal (z-score),[1],1.34
same,glycan array binding signal (z-score),[2],4.85
same,glycan array binding signal (z-score),[3],3.31
same,glycan array binding signal (z-score),[4],4.12
same,glycan array binding signal (z-score),Fuc(a1-2)Gal(b1-4)Glc,-0.039
same,glycan array binding signal (z-score),Fuc(a1-2)Gal(b1-4)Glc6S,1.38
same,glycan array binding signal (z-score),[5],-0.335
same,glycan array binding signal (z-score),[6],-0.157
same,glycan array binding signal (z-score),[7],3.67
same,glycan array binding signal (z-score),[8],3.51
same,glycan array binding signal (z-score),[9],1.07
same,glycan array binding signal (z-score),[10],-0.329
same,glycan array binding signal (z-score),[11],-0.242
same,glycan array binding signal (z-score),[12],-0.314
same,glycan array binding signal (z-score),[13],-0.348
same,glycan array binding signal (z-score),[14],-0.318
same,glycan array binding signal (z-score),[15],-0.346
same,glycan array binding signal (z-score),Gal(a1-4)Gal(b1-4)Glc,-0.322
same,glycan array binding signal (z-score),Gal(b1-3)Gal(b1-4)GlcNAc,-0.329
same,glycan array binding signal (z-score),[16],-0.339
same,glycan array binding signal (z-score),[17],-0.338
same,glycan array binding signal (z-score),[18],-0.348
same,glycan array binding signal (z-score),[19],-0.342
same,glycan array binding signal (z-score),[20],-0.326
same,glycan array binding signal (z-score),[21],-0.303
same,glycan array binding signal (z-score),[22],3.48
same,glycan array binding signal (z-score),Gal6S(b1-3)GlcNAc6S,-0.336
same,glycan array binding signal (z-score),GalNAc(b1-3)GalNAc,-0.349
same,glycan array binding signal (z-score),GlcNAc(b1-3)Gal(b1-4)Glc,-0.323
same,glycan array binding signal (z-score),[23],-0.329
same,glycan array binding signal (z-score),[24],-0.329
same,glycan array binding signal (z-score),Kdn(a2-3)Gal(b1-3)GlcNAc,-0.319
same,glycan array binding signal (z-score),Man(a1-2)Man(a1-3)Man,-0.348
same,glycan array binding signal (z-score),[25],-0.333
same,glycan array binding signal (z-score),[26],-0.355
same,glycan array binding signal (z-score),[27],4.64
same,glycan array binding signal (z-score),[28],-0.332
same,glycan array binding signal (z-score),[29],-0.3
same,glycan array binding signal (z-score),[30],-0.331
same,glycan array binding signal (z-score),[31],-0.342
same,glycan array binding signal (z-score),[32],-0.341
same,glycan array binding signal (z-score),[33],4.46
same,glycan array binding signal (z-score),[34],2.41
same,glycan array binding signal (z-score),[35],4.04
same,glycan array binding signal (z-score),[36],6.01
same,glycan array binding signal (z-score),[37],3.49
same,glycan array binding signal (z-score),[38],-0.353
same,glycan array binding signal (z-score),[39],-0.352
same,glycan array binding signal (z-score),[40],-0.321
same,glycan array binding signal (z-score),[41],-0.35
same,glycan array binding signal (z-score),[42],-0.355
same,glycan array binding signal (z-score),[43],-0.334
same,glycan array binding signal (z-score),Neu5Ac(a2-6)GalNAc,-0.331
same,glycan array binding signal (z-score),[44],-0.348
same,glycan array binding signal (z-score),[45],-0.339
